# Records with an inconclusive call do not appear. Activity calls are given as the source filed them. Unless noted, calls come from the whole dose curve.
# What was measured:
# [1] = molecular target: Estrogen receptor (Homo sapiens) (UniProt P03372); assay: qHTS assay for small molecule antagonists of estrogen receptor alpha signaling (AID 588513; active = well fitted curve in the direction sought with a large enough effect in the signal ratio, with a control signal flat, not every such curve was filed as active; the % refers to the signal ratio; note: % is set by controls: 0 for no effect and ±100 for the full control effect); settings: ER-alpha-UAS-bla HEK293, beta-lactamase ratio, antagonist mode; series mostly up to 76.9 µM
# Estrogen receptor (Homo sapiens), sequence (P03372 whole entry, looked up): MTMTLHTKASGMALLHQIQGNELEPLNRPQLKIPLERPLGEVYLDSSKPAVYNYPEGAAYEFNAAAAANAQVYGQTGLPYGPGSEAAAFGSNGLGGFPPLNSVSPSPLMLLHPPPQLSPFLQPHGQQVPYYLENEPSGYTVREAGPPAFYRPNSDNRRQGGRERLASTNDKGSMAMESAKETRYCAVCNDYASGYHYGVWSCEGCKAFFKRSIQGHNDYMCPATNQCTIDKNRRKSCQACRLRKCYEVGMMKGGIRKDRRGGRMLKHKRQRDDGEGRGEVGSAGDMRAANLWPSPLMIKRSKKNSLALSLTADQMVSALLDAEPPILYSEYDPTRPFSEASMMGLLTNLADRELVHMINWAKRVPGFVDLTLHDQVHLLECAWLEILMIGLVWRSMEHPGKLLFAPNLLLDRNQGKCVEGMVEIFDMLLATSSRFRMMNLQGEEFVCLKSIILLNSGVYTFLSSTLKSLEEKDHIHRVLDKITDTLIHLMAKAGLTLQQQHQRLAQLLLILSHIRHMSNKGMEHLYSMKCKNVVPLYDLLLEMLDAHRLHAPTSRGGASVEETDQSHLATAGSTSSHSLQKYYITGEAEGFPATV
# Method in brief: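 Antagonist-mode qHTS in ER-alpha-UAS-bla HEK 293 cells: compound titration, 0.5nM estradiol for 18 h, CCF4 fluorescence, Hill-derived IC50.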
# [2] = molecular target: Estrogen receptor (Homo sapiens) (UniProt P03372); assay: qHTS assay for small molecule agonists of estrogen receptor alpha signaling (AID 588514); settings: ER-alpha-UAS-bla HEK293, beta-lactamase ratio, 18 h; series mostly up to 76.8 µM; note: potency is the fitted concentration of half-maximal effect; nearly all actives have a fitted effect of over 70% in size
# Method in brief: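 ER-alpha-UAS-bla GripTite HEK 293 cells in medium with 2% charcoal/dextran-treated FBS were treated with compound titrations at 37 C for 18 hrs; beta-lactamase reporter read by CCF4 fluorescence after 2 hrs at RT.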
# [3] = molecular target: Bile acid receptor (Homo sapiens) (UniProt Q96RI1); assay: qHTS assay for small molecule antagonists of farnesoid X receptor signaling (AID 588526); settings: HEK293T FXR-UAS-bla, beta-lactamase ratio, antagonist mode; series mostly up to 76.7 µM; note: % is set by controls: 0 for no effect and ±100 for the full control effect
# Bile acid receptor (Homo sapiens), sequence (Q96RI1 whole entry, looked up): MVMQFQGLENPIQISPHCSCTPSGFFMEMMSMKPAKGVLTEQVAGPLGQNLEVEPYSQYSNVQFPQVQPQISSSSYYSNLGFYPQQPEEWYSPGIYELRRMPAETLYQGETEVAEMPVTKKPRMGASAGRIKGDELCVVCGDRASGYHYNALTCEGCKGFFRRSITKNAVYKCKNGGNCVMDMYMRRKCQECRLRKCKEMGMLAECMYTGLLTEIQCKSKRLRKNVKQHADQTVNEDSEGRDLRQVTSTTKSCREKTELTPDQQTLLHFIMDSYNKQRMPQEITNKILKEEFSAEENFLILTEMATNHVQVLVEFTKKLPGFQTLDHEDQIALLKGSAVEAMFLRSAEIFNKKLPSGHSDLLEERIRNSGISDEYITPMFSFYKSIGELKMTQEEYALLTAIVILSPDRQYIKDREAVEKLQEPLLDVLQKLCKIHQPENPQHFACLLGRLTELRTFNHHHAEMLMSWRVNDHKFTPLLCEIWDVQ
# Method in brief: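 Antagonist mode: titrated compounds tested against chenodeoxycholic acid stimulation (normalized to 50 uM CDCA and DMSO) in GeneBLAzer HEK293T cells for 16 h. Beta-lactamase read by CCF4 fluorescence; IC50 from Hill fits.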
# [4] = qHTS assay for small molecule antagonists of peroxisome proliferator-activated receptor delta signaling (AID 588535; active = well fitted inhibition curve with a large enough effect in the signal ratio, with a control signal flat, not every such curve was filed as active; the % refers to the signal ratio;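 for max response: cells co-treated with a PPAR-delta agonist as stimulator during compound exposure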); settings: HEK293T PPARd-UAS-bla, beta-lactamase FRET ratio, 18 h; 460 nm channel
# Method in brief: (§1)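 Cells were seeded at 4000 per well in assay medium containing 2% charcoal/dextran FBS and held 5 hrs at 37 C. Compounds were then added for 18 hrs. CCF4 substrate was applied for 2 hrs at room temperature before fluorescence reading.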
# [5] = molecular target: Peroxisome proliferator-activated receptor delta (Homo sapiens) (UniProt Q03181); assay: as above; settings: HEK293T PPARd-UAS-bla, beta-lactamase FRET ratio, 18 h; series mostly up to 76.7 µM
# Peroxisome proliferator-activated receptor delta (Homo sapiens), sequence (Q03181 whole entry, looked up): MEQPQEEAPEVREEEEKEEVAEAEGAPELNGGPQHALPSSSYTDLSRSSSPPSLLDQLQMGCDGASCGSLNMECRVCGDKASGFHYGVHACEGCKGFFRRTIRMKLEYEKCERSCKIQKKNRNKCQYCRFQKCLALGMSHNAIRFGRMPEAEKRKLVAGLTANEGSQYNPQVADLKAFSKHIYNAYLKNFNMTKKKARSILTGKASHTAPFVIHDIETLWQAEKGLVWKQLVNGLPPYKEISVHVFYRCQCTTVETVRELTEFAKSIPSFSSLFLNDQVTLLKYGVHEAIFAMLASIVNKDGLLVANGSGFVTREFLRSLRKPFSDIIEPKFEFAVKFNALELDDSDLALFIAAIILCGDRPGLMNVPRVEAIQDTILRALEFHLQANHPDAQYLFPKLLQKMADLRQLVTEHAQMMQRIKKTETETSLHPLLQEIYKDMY
# Method in brief: as §1
# [6] = molecular target: Peroxisome proliferator-activated receptor gamma (Homo sapiens) (UniProt P37231); assay: qHTS assay for small molecule agonists of peroxisome proliferator-activated receptor gamma signaling (AID 588536; active = well fitted curve in the direction sought with a large enough effect in the signal ratio, with a control signal flat, not every such curve was filed as active; the % refers to the signal ratio;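 note: 0% = DMSO basal wells and 100% = rosiglitazone at 2 µM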); settings: HEK293 PPARg-UAS-bla, beta-lactamase ratio, 16 h, percent of rosiglitazone response, DMSO as zero; series mostly up to 76.7 µM
# Peroxisome proliferator-activated receptor gamma (Homo sapiens), sequence (P37231 whole entry, looked up): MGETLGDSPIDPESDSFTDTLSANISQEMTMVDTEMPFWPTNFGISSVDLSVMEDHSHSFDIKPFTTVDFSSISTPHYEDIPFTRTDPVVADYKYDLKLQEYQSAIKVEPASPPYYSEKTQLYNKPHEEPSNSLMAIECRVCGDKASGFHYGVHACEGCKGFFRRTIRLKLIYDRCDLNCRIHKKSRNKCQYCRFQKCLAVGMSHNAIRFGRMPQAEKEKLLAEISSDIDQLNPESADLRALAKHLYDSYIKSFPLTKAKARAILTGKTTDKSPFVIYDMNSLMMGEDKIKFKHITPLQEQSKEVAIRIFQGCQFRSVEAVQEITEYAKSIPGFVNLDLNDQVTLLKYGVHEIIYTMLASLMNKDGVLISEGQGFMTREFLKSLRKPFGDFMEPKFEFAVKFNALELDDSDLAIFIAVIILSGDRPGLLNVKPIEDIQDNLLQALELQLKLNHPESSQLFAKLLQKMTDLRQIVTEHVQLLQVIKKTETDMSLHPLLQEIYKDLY
# Method in brief: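 HEK293 UAS-bla reporter line, 1% charcoal/dextran FBS; titration, 16 h, 37 C; CCF4 loading 2 h RT; fluorescence 460/530 nm. Normalized to rosiglitazone 2 uM = 100%, DMSO = 0%.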
# [7] = molecular target: Vitamin D3 receptor (Homo sapiens) (UniProt P11473); assay: qHTS assay for small molecule antagonists of vitamin D receptor signaling (AID 588541); settings: HEK293T VDR-UAS-bla, beta-lactamase ratio, antagonist mode; series mostly up to 76.7 µM;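 note: receptor activated by calcitriol during compound treatment; % is set by controls: 0 for no effect and ±100 for the full control effect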
# Vitamin D3 receptor (Homo sapiens), sequence (P11473 whole entry, looked up): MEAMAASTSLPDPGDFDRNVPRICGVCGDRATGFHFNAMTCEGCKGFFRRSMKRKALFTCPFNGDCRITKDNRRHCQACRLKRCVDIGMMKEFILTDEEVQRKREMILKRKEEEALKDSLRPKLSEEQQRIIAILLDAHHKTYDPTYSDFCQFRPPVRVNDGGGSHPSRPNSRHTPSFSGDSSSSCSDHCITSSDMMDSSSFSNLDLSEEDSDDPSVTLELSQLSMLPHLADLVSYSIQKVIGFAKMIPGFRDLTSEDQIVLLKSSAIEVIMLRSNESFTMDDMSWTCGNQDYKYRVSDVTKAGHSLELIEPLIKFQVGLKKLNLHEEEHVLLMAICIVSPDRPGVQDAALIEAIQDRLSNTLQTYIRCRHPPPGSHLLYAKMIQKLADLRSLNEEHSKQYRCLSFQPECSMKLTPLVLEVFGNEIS
# Method in brief: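 VDR-UAS-bla HEK293T cells in 2% charcoal-stripped FBS were stimulated with 1-alpha,25-dihydroxyvitamin D3 (3 nM final) plus compound for 16 h at 37 C. The beta-lactamase CCF4 readout was normalized to 50 nM agonist and DMSO, and Hill fits gave IC50.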
# [8] = molecular target: Vitamin D3 receptor (Homo sapiens) (UniProt P11473); assay: qHTS assay for small molecule agonists of vitamin D receptor signaling (AID 588543); settings: HEK293T VDR-UAS-bla, beta-lactamase ratio, 16 h; series mostly up to 76.8 µM;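 note: 0% = DMSO basal and 100% = reference agonist control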
# Method in brief: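 Measured: β-lactamase reporter activity (CCF4, 405 nm excitation, 460/530 nm emission) in HEK293T VDR-UAS-bla cells after 16 h compound exposure at 37 °C. Normalization against 50 nM 1α,25-dihydroxyvitamin D3 and DMSO; Hill-fit EC50.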
# [9] = qHTS assay for small molecule agonists of retinoid X receptor alpha signaling (AID 588544); settings: HEK293T RXRa-UAS-bla, beta-lactamase reporter, 18 h; 530 nm emission;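 for activation: 0% = DMSO basal wells and 100% = reference agonist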
# [10] = molecular target: Retinoic acid receptor RXR-alpha (Homo sapiens) (UniProt P19793); assay: as above; settings: HEK293T RXRa-UAS-bla, beta-lactamase reporter, 18 h; series mostly up to 76.7 µM
# Retinoic acid receptor RXR-alpha (Homo sapiens), sequence (P19793 whole entry, looked up): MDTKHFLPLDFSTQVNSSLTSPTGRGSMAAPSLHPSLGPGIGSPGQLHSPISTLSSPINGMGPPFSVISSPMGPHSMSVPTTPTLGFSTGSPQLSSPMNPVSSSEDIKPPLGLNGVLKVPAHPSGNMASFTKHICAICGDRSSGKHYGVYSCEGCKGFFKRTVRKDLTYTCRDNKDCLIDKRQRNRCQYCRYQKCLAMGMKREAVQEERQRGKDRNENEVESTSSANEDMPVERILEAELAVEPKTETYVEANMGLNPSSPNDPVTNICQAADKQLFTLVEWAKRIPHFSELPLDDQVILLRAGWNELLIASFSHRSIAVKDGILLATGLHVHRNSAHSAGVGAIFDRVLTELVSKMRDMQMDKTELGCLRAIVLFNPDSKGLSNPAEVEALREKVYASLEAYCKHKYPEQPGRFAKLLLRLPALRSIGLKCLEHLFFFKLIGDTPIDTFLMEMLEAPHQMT
# [11] = molecular target: Thyroid hormone receptor beta (Homo sapiens) (UniProt P10828); assay: qHTS assay for small molecule agonists of thyroid hormone receptor beta signaling (AID 588545); settings: TR-UAS-bla GripTite HEK 293, beta-lactamase ratio, agonist mode, 18 h; series mostly up to 76.7 µM;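 note: 0% = DMSO only and 100% = 10 nM T3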
# Thyroid hormone receptor beta (Homo sapiens), sequence (P10828 whole entry, looked up): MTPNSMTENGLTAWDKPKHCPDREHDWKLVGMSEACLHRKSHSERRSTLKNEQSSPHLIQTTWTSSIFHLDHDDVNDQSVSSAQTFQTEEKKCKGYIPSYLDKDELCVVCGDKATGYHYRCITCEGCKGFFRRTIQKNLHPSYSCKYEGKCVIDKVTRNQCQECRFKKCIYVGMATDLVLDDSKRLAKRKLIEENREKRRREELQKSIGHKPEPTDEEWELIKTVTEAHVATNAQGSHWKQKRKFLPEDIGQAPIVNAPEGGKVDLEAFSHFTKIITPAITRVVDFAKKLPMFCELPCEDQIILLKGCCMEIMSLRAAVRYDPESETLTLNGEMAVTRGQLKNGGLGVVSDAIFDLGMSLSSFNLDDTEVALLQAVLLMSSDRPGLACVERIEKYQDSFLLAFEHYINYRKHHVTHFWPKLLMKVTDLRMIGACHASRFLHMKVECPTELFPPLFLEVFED
# Method in brief: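 TR-UAS-bla GripTite HEK 293 cells (2500/well, medium with 2% charcoal/dextran FBS) were treated in agonist mode for 18 h at 37 C, titrated. Beta-lactamase was read by CCF4 ratio after 2 h; normalized to 10 nM T3 (100%) and DMSO, Hill-fitted for EC50 and efficacy.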
# [12] = qHTS assay for small molecule antagonists of retinoid X receptor alpha signaling (AID 588546; active = well fitted inhibition curve with a large enough effect in the signal ratio, with a control signal flat, not every such curve was filed as active; the % refers to the signal ratio;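 note: cells stimulated with 9-cis-retinoic acid as agonist; % is set by controls: 0 for no effect and ±100 for the full control effect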); settings: HEK293T RXRa-UAS-bla, beta-lactamase ratio, antagonist mode; measured here: W530 green channel, cytotoxicity proxy
# Method in brief: (§2)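 Beta-lactamase reporter inhibition, read as CCF4 fluorescence ratio (ex 405, em 460/530 nm) after 2 h at RT. HEK293T UAS-bla cells, 2500/well, were stimulated with 9-cis-RA at 500 or 100 nM final alongside test compound for 18 h at 37 C.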
# [13] = molecular target: Retinoic acid receptor RXR-alpha (Homo sapiens) (UniProt P19793); assay: as above; settings: HEK293T RXRa-UAS-bla, beta-lactamase ratio, antagonist mode
# Method in brief: as §2
# [14] = qHTS assay for small molecule agonists of the antioxidant response element (ARE) signaling pathway (AID 651741; active = well fitted activation curve with a large enough effect in the signal ratio; the % refers to the signal ratio; note: potency is the fitted concentration of half-maximal effect); settings: HepG2 ARE-bla reporter, beta-lactamase FRET ratio, 16 h; series mostly up to 96 µM
# Method in brief: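 HepG2 ARE-bla cells plated at 2,000 cells/well and incubated 5 h at 37 C/5% CO2 received 23 nL compound in DMSO. After 16 h at 37 C, LiveBLAzer B/G FRET substrate was applied for 2 h at room temperature and fluorescence read.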
# [15] = qHTS assay for small molecule activators of the nuclear factor-kappa B (NF-kB) signaling pathway (AID 651749; active = well fitted activation curve with a large enough effect in the signal ratio; the % refers to the signal ratio; note: % of control where 0% means no effect); settings: NF-kB-bla ME-180 cells, beta-lactamase FRET ratio, 16 h; stronger effect = higher value
# Method in brief: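 Incubation lasted 16 hr at 37C in 5% CO2 after 23 nL compound addition to ME-180 NF-kB-bla cells. Activation appears as beta-lactamase-mediated FRET loss.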
# [16] = qHTS assay for environmental chemicals that activate the Aryl hydrocarbon Receptor (AhR) signaling pathway (AID 651777; active = well fitted curve in the direction sought with a large enough effect; an effect the other way counts as inactive or inconclusive; note: % of control where 0% means no effect; nearly all actives have a fitted effect of over 15% in size); settings: 1A2-DRE human hepatoma cells, luciferase, 24 h; activation: stronger effect = higher value
# Method in brief: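 Luminescence read-out: One-Glo added for 30 min at RT after 24 hr compound treatment (37 C, 5% CO2) of human hepatoma cells expressing a DRE/CYP1A2 promoter–luciferase reporter; increased signal indicates AhR activation.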
# [17] = molecular target: Peroxisome proliferator-activated receptor alpha (Homo sapiens) (UniProt Q07869); assay: qHTS assay for small molecule agonists of the peroxisome proliferator-activated receptor alpha (PPARalpha) signaling pathway (AID 651778; active = well fitted curve in the direction sought with a large enough effect; an effect the other way counts as inactive or inconclusive; note: % of control where 0% means no effect); settings: PathHunter PPARalpha complementation, chemiluminescence, 6 h; max response: stronger effect = higher value
# Peroxisome proliferator-activated receptor alpha (Homo sapiens), sequence (Q07869 whole entry, looked up, the tested form may be a part): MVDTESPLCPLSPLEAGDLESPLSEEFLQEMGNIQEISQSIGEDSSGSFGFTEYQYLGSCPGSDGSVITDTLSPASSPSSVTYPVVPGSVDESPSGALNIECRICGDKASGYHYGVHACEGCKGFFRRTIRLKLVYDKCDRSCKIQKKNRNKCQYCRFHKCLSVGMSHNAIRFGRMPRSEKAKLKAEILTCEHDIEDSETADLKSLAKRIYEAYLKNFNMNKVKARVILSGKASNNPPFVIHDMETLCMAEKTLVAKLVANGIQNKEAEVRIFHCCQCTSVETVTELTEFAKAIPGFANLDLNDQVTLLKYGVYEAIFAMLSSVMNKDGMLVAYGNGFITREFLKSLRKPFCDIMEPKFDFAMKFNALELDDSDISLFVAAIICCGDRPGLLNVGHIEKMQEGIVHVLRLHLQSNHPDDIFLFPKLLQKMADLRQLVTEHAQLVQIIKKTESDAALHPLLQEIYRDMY
# Method in brief: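 Enzyme-fragment complementation assay in which ligand-bound PPARalpha translocates and forms an active enzyme that generates chemiluminescence. Cells were plated overnight, exposed to compound for 6 hr at 37 C, and then given detection reagent for 60 min at room temperature.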
# [18] = qHTS assay for small molecule agonists of the antioxidant response element (ARE) signaling pathway measured by Nrf2-dependant transcriptional activity - cell viability counter screen (AID 720653; active = well fitted curve in the direction sought with a large enough effect in the repeat runs; an effect the other way counts as inactive or inconclusive; note: % is set by controls: 0 for no effect and ±100 for the full control effect); settings: ARE-bla HepG2 viability, CellTiter-Glo ATP luminescence, 16 h; max response: stronger effect = lower value
# Method in brief: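 ARE-bla HepG2 cells treated with compounds for 16 h at 37C; this counter screen measures viability as intracellular ATP by CellTiter-Glo luminescence after 30 min at room temperature.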
# [19] = molecular target: Nuclear receptor subfamily 1 group I member 2 (Rattus norvegicus) (UniProt Q9R1A7); assay: qHTS assay for small molecule activators of the rat pregnane X receptor (rPXR) signaling pathway (AID 651751; call rule not given here; note: 0% is about no effect); settings: rPXR reporter cells, luciferase (One-Glo), 24 h
# Nuclear receptor subfamily 1 group I member 2 (Rattus norvegicus), sequence (Q9R1A7 whole entry, looked up): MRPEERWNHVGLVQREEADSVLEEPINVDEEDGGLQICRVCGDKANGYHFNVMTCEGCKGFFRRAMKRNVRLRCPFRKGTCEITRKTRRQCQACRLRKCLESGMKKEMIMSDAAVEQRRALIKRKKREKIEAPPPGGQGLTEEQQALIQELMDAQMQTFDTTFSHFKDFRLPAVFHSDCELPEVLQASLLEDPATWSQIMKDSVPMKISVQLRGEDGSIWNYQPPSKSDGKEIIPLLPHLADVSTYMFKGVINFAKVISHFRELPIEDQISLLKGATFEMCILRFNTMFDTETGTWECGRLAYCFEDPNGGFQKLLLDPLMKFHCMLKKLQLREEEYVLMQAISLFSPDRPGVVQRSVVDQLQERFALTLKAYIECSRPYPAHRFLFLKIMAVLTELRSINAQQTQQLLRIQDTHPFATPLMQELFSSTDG
# [20] = molecular target: Luciferin 4-monooxygenase (Photinus pyralis) (UniProt P08659); assay: Biochemical firefly luciferase enzyme assay for NPC (AID 624030; active = well fitted curve in the direction sought with a large enough effect; an effect the other way counts as inactive or inconclusive;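 note: purified P. pyralis luciferase at 10 nM with luciferin and ATP substrate; 0% = DMSO and -100% = full luciferase inhibition by PTC124 control; nearly all actives have a fitted effect of over 70% in size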); settings: purified P. pyralis luciferase, luminescence, 5 min; series mostly up to 58.6 µM
# Luciferin 4-monooxygenase (Photinus pyralis), sequence (P08659 whole entry, looked up): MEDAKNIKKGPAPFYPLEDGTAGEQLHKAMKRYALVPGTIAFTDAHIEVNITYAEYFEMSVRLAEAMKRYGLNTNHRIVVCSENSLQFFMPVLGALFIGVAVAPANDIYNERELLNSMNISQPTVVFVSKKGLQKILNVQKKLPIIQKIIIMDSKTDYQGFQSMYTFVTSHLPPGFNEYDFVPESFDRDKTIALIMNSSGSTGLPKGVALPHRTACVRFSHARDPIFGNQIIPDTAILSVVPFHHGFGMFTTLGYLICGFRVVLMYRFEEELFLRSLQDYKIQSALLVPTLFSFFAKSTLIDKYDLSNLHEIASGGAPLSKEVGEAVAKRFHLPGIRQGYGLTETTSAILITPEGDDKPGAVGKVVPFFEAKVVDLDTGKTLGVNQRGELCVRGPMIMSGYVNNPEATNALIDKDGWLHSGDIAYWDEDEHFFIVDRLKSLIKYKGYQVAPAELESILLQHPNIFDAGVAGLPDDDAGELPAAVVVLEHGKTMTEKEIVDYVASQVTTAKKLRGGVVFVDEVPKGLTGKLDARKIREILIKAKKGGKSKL
# Method in brief: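 Purified P. pyralis luciferase at 10 nM in 50 mM Tris Acetate (final), luminescence read within 5 minutes of enzyme addition to compounds. Activity normalised to PTC124 versus DMSO; concentration-response curves classed by r2, magnitude and activity.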
compound,measurement,setting,value
N[C@@H](Cc1ccccc1)C(=O)O,outcome,[1],inactive
same,Potency,[2],11.2 µM (active)
same,Potency,[3],inactive
same,max response,[4],-16.9%
same,outcome,[5],inactive
same,outcome,[6],inactive
same,Potency,[7],inactive
same,Potency,[8],inactive
same,max response,[9],-4.85%
same,Potency,[10],inactive
same,Potency,[11],inactive
same,max response,[12],-15%
same,max response,[13],7.11% (inactive)
same,Potency,[14],54.5 µM (active)
same,activation,[15],0.13% (inactive)
same,activation,[16],-0.444% (inactive)
same,max response,[17],-0.0138% (inactive)
same,max response,[18],-5.99% (inactive)
same,max response,[19],-0.251% (inactive)
COc1cccc2c1C(=O)c1c(O)c3c(c(O)c1C2=O)C[C@](O)(C(=O)CO)C[C@@H]3O[C@H]1C[C@H](N)[C@@H](O)[C@H](C)O1,outcome,[20],inactive
CC1(C)[C@@H]2CC[C@]1(C)[C@@H](OC(=O)CSC#N)C2,outcome,[20],inactive

# Source: PubChem BioAssay (NCATS)
